Drawing on PubChem BioAssay (EPA / NIEHS), this text covers outcome and AC50 for 40 compounds.

Active and inactive are the calls of the source. The calls were made as follows: active = hit-call score of the fitted dose curve at least 0.9, where 1 is the maximum; inactive = score below 0.9.

Sequence of E-selectin (Homo sapiens) (P16581 whole entry, looked up): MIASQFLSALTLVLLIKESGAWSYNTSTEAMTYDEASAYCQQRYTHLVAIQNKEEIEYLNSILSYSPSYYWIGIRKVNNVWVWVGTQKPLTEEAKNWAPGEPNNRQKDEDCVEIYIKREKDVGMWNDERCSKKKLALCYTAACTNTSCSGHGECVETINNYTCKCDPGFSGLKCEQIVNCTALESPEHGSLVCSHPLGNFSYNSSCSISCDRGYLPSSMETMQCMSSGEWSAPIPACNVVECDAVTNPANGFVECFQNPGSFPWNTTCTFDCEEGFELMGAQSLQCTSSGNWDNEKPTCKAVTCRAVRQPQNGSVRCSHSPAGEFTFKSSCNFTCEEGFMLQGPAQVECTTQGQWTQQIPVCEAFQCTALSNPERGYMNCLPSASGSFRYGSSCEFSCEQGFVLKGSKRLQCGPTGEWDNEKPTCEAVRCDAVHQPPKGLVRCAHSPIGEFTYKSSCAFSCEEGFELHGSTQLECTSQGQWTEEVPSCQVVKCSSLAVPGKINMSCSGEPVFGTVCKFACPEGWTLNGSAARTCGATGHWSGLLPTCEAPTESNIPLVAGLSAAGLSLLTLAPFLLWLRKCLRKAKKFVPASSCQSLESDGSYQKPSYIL

Read-out in this experiment: E-selectin (Homo sapiens) (UniProt P16581)
Put plainly: BSK_3C_Eselectin: BioMAP Diversity Plus: 3C Assay for Eselectin Biomarker Activity (AID 2283015). To be noted: primary human endothelial cells (HUVEC); actives raise or lower the signal. The protocol: BSK_3C is a cell-based, multiplexed-readout assay that uses umbilical vein endothelium, a human vascular primary cell, with measurements taken at 24 hours after chemical dosing in a 96-well plate.BSK_3C_Eselectin is an assay component measured in the BSK_3C assay. It measures E-selectin antibody related to regulation of gene expression using ELISA technology.Data from the assay component BSK_3C_Eselectin was analyzed into 1 assay endpoint. This assay endpoint, BSK_3C_Eselectin, was analyzed with bidirectional fitting relative to DMSO as the negative control and baseline of activity. Using a type of binding reporter, gain or loss-of-signal activity can be used to understand changes in the signaling as they relate to the gene SELE. Furthermore, this assay endpoint can be referred to as a primary readout, because this assay has produced multiple assay endpoints where this one serves a signaling function. To generalize the intended target to other relatable targets, this assay endpoint is annotated to the cell adhesion molecules intended target family, where the subfamily is selectins.
The levels of cell surface (or secreted, indicated by the prefix "s") biomarker endpoints were measured by ELISA. Overt cytotoxicity to cells in confluent adherent cultures (all systems other than the BT system) was assessed by measuring total protein levels using sulforhodamine B (SRB) staining in parallel cultures at the time of biomarker measurements, indicated as SRB endpoints. For proliferation assays for adherent cell types, individual cell types are cultured at sub-confluence and relative cell numbers quantified by SRB staining at time points optimized for each system (48 h: 3C and CASM3C systems; 72 h: BT and HDF3CGF systems; 96 h: SAg system). SRB was performed by staining cells with 0.1% SRB after fixation with 10% TCA and reading wells at 560 nm.Viability and proliferation of PBMC (T cells) was quantified by Alamar Blue reduction for the SAg and BT systems. For PBMC viability (referred to as PBMC Cytotoxicity within the assay endpoint names), cells were plated (75,000/well in a 96-well plate) and then chemical samples added for 1 h before addition of activators, SEB and TSST-1 (20 ng/mL final concentration each). Cells were incubated for 90 h. Then, Alamar Blue (20 uL/well) (Invitrogen, Cat DAL1100) was added for 6 h, and the plates were read with a fluorescence microplate reader at 546/580 nm (excitation/emission). For PBMC proliferation, cells were plated and activated as above but incubated for only 16 h prior to addition of Alamar Blue. Plates were read after 6 h.
For `CC1(C)C(=O)NC(=O)N1CO`, the result was inactive. Regarding `O=Cc1ccccc1C=O`, the result was inactive. Take `C=CCCCCCCCCCCCC`: the result was inactive. For `Cc1cc(Cc2ccc(N)c(C)c2)ccc1N`, the result was inactive.

Regarding `Cc1ccc(-c2cc(C(F)(F)F)nn2-c2ccc(S(N)(=O)=O)cc2)cc1`, the AC50 (in general, the midpoint of the concentration-response curve, whichever way the signal moves) is 30 µM (active).

Turning to `CC(C)c1cccc(C(C)C)c1`, the outcome was inactive. As for `CC(=O)[C@@]1(O)CC[C@H]2[C@@H]3CCC4=CC(=O)CC[C@]4(C)[C@H]3CC[C@@]21C`, the outcome was inactive. With `COc1ccc(OC(F)(F)F)cc1CN[C@H]1CCCN[C@H]1c1ccccc1`, the AC50 is 9.58 µM (active). As for `NCCOCCOCCN`, the result was inactive. For `CCC(C)N(C)C(=O)c1cc2ccccc2c(-c2ccccc2Cl)n1` (stereo not given), the result was inactive. As to `CC(C)NCC(O)c1ccc(O)c(O)c1` (stereo not given), the result was inactive. Take `CN(C)C(=O)NC1(c2ccccc2)CCN(CCC[C@]2(c3ccc(Cl)c(Cl)c3)CCCN(C(=O)c3ccccc3)C2)CC1`: the result was inactive. For the compound `Cn1cnc2c1c(=O)[nH]c(=O)n2C`, the outcome was inactive.

In the case of `CC(N)=O`, the outcome was inactive. In the case of `CN(C)CCCN1c2ccccc2Sc2ccc(Cl)cc21`, the AC50 was 33 µM (active). On to `c1ccc2occc2c1`, for which the outcome was inactive. With `S=c1[nH]c2ccccc2s1`, the result was inactive. Consider `CCCCc1nc2cccnc2n1Cc1ccc(-c2ccccc2-c2nnn[nH]2)cc1`, for which the outcome was inactive.

`Nc1nc(=S)c2[nH]cnc2[nH]1`: the result was inactive. The same measure, in the same setting: with `Cc1cn([C@H]2C=C[C@@H](CO)O2)c(=O)[nH]c1=O` the entry was “inactive”; with `CCCCC(CC)COC(=O)CCCCCCCC(=O)OCC(CC)CCCC` (stereo not given), “inactive”. On to `CCN(CC)CCOc1ccc(C(=C(Cl)c2ccccc2)c2ccccc2)cc1`, for which the AC50 was 14.3 µM (active). As to `CO[C@@H]1COCC[C@@H]1N[C@@H]1CC[C@@](C(=O)N2CCc3ncc(C(F)(F)F)cc3C2)(C(C)C)C1`, the outcome was inactive.

Turning to `OCC(CO)n1cnc(-c2ccc(F)cc2)c1-c1ccnc(Oc2ccccc2)n1`, the result was inactive. On the same count and under the same terms, the same measure for `CCCCCCCCCCCCCCCCO`: “inactive”; for `OCC(O)CO`: “inactive”.

In the case of `CCc1nc(N)nc(N)c1-c1ccc(Cl)cc1`, the outcome was inactive. For `CCCCCCC(CCCCCCCCCCC(=O)OCC(COC(C)=O)OC(C)=O)OC(C)=O` (stereo not given), the outcome was inactive. Still for that read-out and setting: with `Cc1cc(SC2=C(O)C[C@@](CCc3ccc(N)cc3)(C(C)C)OC2=O)c(C(C)(C)C)cc1CO` the entry was “inactive”.

With `CCCCCCC(C=O)=Cc1ccccc1`, the AC50 is 37.7 µM (active). Consider `COc1ccc(C(=O)Nc2nc3ccccc3c(NCc3ccccc3)c2C#N)cc1`, for which the result was inactive. Same read-out and setting: the same measure for `CC1=C(C)S(=O)(=O)CCS1(=O)=O`: “inactive”. For `O=C(O)c1[nH]n(-c2ccc(S(=O)(=O)O)cc2)c(=O)c1N=Nc1ccc(S(=O)(=O)O)cc1`, the result was inactive. In the case of `CC(=O)O`, the result was inactive. As to `O=C1OC(c2ccc(O)cc2)(c2ccc(O)cc2)c2ccccc21`, the result was inactive. Take `CC(=O)O[C@]1(C(C)=O)CC[C@H]2[C@@H]3C=C(Cl)C4=CC(=O)[C@@H]5C[C@@H]5[C@]4(C)[C@H]3CC[C@@]21C`: the result was inactive. As for `Oc1ccccc1O`, the AC50 was 1.73 µM (active). As to `O=C(O)CC(O)(CC(=O)O)C(=O)O`, the outcome was inactive. Consider `CCCCOC(=O)CCCCC(=O)OCCCC`, for which the result was inactive. Consider `CCCCC(CC)CO` (stereo not given), for which the result was inactive.
